# Test results as given in PubChem BioAssay AID652062 (Broad Institute, 2013).
# Hit rate of the full screen: of about 1,400 compounds, about 1,100 (79%) were called active.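 The calls were made as follows: active = fitted half-maximal concentration of a falling signal no higher than twice the top valid dose in every test run; inconclusive = runs disagree, or flat partial inhibition, or poor fit; inactive = every run inactive: flat, wrong direction, or potency beyond limit.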 The set was probably picked from earlier hits. Not all results are given here. Potency and affinity values are given separately.
# Assay: inhibitors of clade B AD8 Env fusion, dose response, cell-based, cherry-pick (AID 652062)
# Details: HeLa-AD8 Env / CEM-CCR5 cell fusion, luciferase; at 35 µM (top of the series) unless noted
row,SMILES,"activity change, negative = inhibition"
1,CCN(c1nc(N)c(C(=O)N=C(N)N)nc1Cl)C(C)C,-8.55%
2,Cc1[nH]c2ccccc2c1/C=N\NC(=O)c1ccccc1Cl,8.5%
3,CN1CCc2ccccc2Cc2[nH]c3ccccc3c2CC1,-17.8%
4,CC(C)OCCCn1c(=S)[nH]c2ccc(N3CCOCC3)cc2c1=O,-27.3%
5,O=C(NCc1ccccc1)[C@@H]1CCCN1C(=O)[C@@H]1CCCN1C(=O)c1cccc2ccccc12,-3.32%
6,Cc1cc(C(=O)N2CCC(C(=O)O)CC2)c(C(F)(F)F)o1,-10.2%
7,C[C@@H]1CN([C@@H](C)CO)C(=O)c2cc(NC(=O)c3ccccc3)ccc2O[C@@H](C)CCCCO[C@H]1CN(C)Cc1ccc(C(=O)O)cc1,52.2%
8,C[C@@H]1CN([C@@H](C)CO)C(=O)c2cc(NC(=O)c3ccncc3)ccc2O[C@H]1CN(C)Cc1ccncc1,56.3%
9,C[C@@H]1CN([C@@H](C)CO)C(=O)c2cc(NC(=O)c3ccncc3)ccc2O[C@@H]1CN(C)Cc1ccncc1,34.4%
10,COc1ccc(CN(C)C[C@@H]2Oc3ccc(NC(=O)Nc4ccc(OC)cc4)cc3C(=O)N([C@H](C)CO)C[C@@H]2C)cc1,64%
11,O=c1[nH]c(=O)n([C@H]2C[C@H](O)[C@@H](CO)O2)cc1F,-10.2%
12,Cc1cc(C)nc(/N=C(\N)Nc2ccc(CC(=O)OC(C)C)cc2)n1,39.8%
13,C[C@@]12C(=O)N(Cc3ccc(F)cc3)CC(=O)N1[C@H]1c3cc(Cl)ccc3OC[C@@H]1[C@@H]2c1ccccc1,19.5%
14,CN(C[C@H](Cc1ccccc1)N(C[C@H](c1ccccc1)N(CCc1ccccc1)N=O)N=O)N=O,-5.55%
15,C[C@@H]1CN([C@@H](C)CO)C(=O)c2cc(NS(=O)(=O)c3ccccc3)ccc2O[C@H]1CN(C)Cc1ccc(Oc2ccccc2)cc1,132%
16,Cc1ccc(S(=O)(=O)Nc2ccc3c(c2)CC(=O)N([C@@H](C)CO)C[C@H](C)[C@@H](CN(C)Cc2ccc(-c4ccccc4)cc2)O3)cc1,215% [at 18 µM]
17,Cc1ccc(S(=O)(=O)Nc2ccc3c(c2)C(=O)N([C@H](C)CO)C[C@@H](C)[C@H](CN(C)S(=O)(=O)c2ccc(F)cc2)O3)cc1,-22.9% [at 16 µM]
18,O=C(C1CCCCC1)N1CCCC(c2nc3c(nnn3Cc3ccccc3)c(=O)[nH]2)C1 (stereo not drawn),-8.09% [at 16 µM]
19,C[C@H](CO)N1C[C@H](C)[C@H](CN(C)S(=O)(=O)c2ccccc2)Oc2ccc(NS(=O)(=O)c3ccc(F)cc3)cc2CC1=O,10.2%
20,Cc1ccc(S(=O)(=O)N(C)C[C@@H]2Oc3ccc(NS(=O)(=O)c4c(C)noc4C)cc3CC(=O)N([C@H](C)CO)C[C@@H]2C)cc1,-10.8%
21,C[C@H](CO)N1C[C@H](C)[C@@H](CN(C)S(=O)(=O)c2ccc(F)cc2)Oc2ccc(NS(=O)(=O)c3cn(C)cn3)cc2CC1=O,35.3%
22,CCNc1ncnc2c1cnn2C1CCCO1 (stereo not drawn),-11.7%
23,C[C@@H]1CN([C@@H](C)CO)C(=O)Cc2cc(NC(=O)NC3CCCCC3)ccc2O[C@@H]1CN(C)S(=O)(=O)c1ccc(Cl)cc1,-18.9%
24,O=C(Nc1cccc(F)c1)N[C@H]1CC[C@@H](CCNS(=O)(=O)c2cccc(Cl)c2)O[C@H]1CO,15.8%

row,SMILES,"activity change, negative = inhibition"
1,CCS(=O)(=O)N[C@H]1CC[C@@H](CC(=O)NCc2ccc(Cl)cc2)O[C@@H]1CO,46.4%
2,COc1cccc(CNC(=O)C[C@@H]2C=C[C@H](NC(=O)C3CCC3)[C@H](CO)O2)c1,64%
3,C[C@@H]1CN([C@H](C)CO)C(=O)c2cccc(NS(=O)(=O)c3ccc(Cl)cc3)c2O[C@H]1CN(C)CC1CCCCC1,87% [at 8 µM]
4,C[C@H]1CN([C@@H](C)CO)C(=O)c2cccc(NC(=O)C3CCCCC3)c2O[C@H]1CN(C)S(C)(=O)=O,43.4%
5,C[C@@H]1CN([C@H](C)CO)C(=O)c2cccc(NC(=O)c3cnccn3)c2O[C@H]1CN(C)Cc1ccccc1,8.76%
6,C[C@H](CO)N1C[C@H](C)[C@H](CN(C)C(=O)Nc2ccccc2)Oc2c(NS(=O)(=O)c3ccc(F)cc3)cccc2C1=O,63.4% [at 8 µM]
7,CNC[C@@H]1Oc2c(N)cccc2C(=O)N([C@@H](C)CO)C[C@@H]1C,-6.55%
8,COc1ccccc1N/C(N)=N/c1nc(CSc2ccc(C)cc2)cc(=O)[nH]1,-51.5%
9,CCOC(=O)c1ccc(NC2c3ncccc3C(=O)N2Cc2ccc(F)cc2)cc1 (stereo not drawn),-27%
10,CCOC(=O)C1=C(C)N=C2c3ccccc3C(=O)C2C1c1ccc(Cl)cc1 (stereo not drawn),-84.7%
11,CC(CCc1ccco1)NC(=O)CCc1nnc2ccc(NCc3ccccc3Cl)nn12 (stereo not drawn),87.2%
12,COc1cccc(S(=O)(=O)N[C@H]2CC[C@@H](CCN)O[C@@H]2CO)c1,11.2%
13,COc1cccc(S(=O)(=O)N[C@@H]2CC[C@H](CCN)O[C@H]2CO)c1,3.96%
14,O=C(Nc1cc2c3c(c1)CC(=O)N3CCC2)c1ccc(Cl)cc1,197% [at 16 µM]
15,COc1ccccc1CNC(=O)C[C@H]1C[C@@H]2c3cc(NC(=O)c4cccnc4)ccc3O[C@@H]2[C@@H](CO)O1,64.7%
16,CCCNC(=O)C[C@@H]1C[C@H]2c3cc(NC(=O)c4cccnc4)ccc3O[C@H]2[C@H](CO)O1,6.61%
17,CC1CCN(C(=O)c2ncn3c2C(=O)NC[C@@H]3C)CC1,15.1%
18,CCN(CC)C(=O)c1ncn2c1C(=O)NC[C@@H]2C,-31.4%
19,CC(C)C#Cc1ccc2c(c1)O[C@@H](CN(C)C(=O)C1CCCCC1)[C@H](C)CN([C@H](C)CO)S2(=O)=O,41.8% [at 16 µM]
20,C[C@@H]1CN([C@H](C)CO)S(=O)(=O)c2ccc(C#Cc3cccc(F)c3)cc2O[C@@H]1CN(C)C(=O)CN1CCOCC1,80.2%
21,C[C@@H]1CN([C@@H](C)CO)S(=O)(=O)c2ccc(-c3ccc(F)cc3)cc2O[C@H]1CN(C)C(=O)C1CCCCC1,-27.8%
22,Cc1ccc(-c2ccc3c(c2)O[C@@H](CN(C)C(=O)C2CCCCC2)[C@H](C)CN([C@H](C)CO)S3(=O)=O)cc1,53.1% [at 16 µM]
23,CCC(=O)N(C)C[C@H]1Oc2cc(/C=C/c3ccccc3)ccc2S(=O)(=O)N([C@@H](C)CO)C[C@H]1C,-29.3%
24,CCCC#Cc1ccc2c(c1)O[C@@H](CN(C)C(=O)C1CCCCC1)[C@H](C)CN([C@H](C)CO)S2(=O)=O,90.1% [at 16 µM]
